# Test results published in PMC4336329 (PLoS ONE, 2015).
# In all, about 310,000 compounds went through this assay and about 14,000 (4.5%) showed an effect of 50% or more. The effect is printed as a negative number. What follows is part of a selection rich in strong results, with near analogues and random picks from the rest.
# Target: human ether-à-go-go-related gene (hERG) potassium channel (human, UniProt Q12809)
# Assay: primary screen, population patch clamp on CHO cells stably expressing hERG; higher = less effect of the substance
# 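Also: peak tail current of the secondary pulse compared with the same well before compound.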
# human ether-à-go-go-related gene (hERG) potassium channel, sequence (Q12809 whole entry, looked up): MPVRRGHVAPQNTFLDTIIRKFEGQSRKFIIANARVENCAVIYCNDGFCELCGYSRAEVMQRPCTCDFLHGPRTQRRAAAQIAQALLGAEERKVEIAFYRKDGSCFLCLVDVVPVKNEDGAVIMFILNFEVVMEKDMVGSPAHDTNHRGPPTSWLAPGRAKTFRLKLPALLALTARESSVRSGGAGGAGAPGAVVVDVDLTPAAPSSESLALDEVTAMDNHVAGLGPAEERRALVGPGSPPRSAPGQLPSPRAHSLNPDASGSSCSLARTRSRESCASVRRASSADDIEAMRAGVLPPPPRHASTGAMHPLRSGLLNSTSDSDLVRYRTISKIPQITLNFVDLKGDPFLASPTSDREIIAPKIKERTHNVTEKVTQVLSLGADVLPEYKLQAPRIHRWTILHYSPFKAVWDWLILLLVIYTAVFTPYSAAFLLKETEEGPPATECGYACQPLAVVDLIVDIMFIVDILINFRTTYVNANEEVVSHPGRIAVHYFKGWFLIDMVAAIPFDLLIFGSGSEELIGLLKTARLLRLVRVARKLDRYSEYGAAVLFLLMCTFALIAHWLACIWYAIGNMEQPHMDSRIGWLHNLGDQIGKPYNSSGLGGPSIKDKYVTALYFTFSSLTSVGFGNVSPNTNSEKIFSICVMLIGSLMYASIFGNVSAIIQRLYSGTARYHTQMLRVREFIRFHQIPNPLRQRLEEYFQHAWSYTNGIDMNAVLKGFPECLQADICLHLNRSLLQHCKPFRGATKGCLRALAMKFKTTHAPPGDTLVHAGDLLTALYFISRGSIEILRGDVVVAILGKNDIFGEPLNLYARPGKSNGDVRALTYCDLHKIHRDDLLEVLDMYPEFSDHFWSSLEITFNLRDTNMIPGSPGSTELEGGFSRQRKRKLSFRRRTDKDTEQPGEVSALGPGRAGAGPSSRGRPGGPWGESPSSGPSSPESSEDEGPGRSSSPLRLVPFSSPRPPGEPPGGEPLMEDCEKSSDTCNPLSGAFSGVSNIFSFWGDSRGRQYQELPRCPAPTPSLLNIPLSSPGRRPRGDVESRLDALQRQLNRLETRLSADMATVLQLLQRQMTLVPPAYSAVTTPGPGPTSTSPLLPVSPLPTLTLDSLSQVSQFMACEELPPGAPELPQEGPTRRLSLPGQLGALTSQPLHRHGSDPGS
row,SMILES,"hERG current change (%, negative = inhibition) at 10uM [%]"
1,Cl.Nc1nc(N2CCCCC2)nc2ccccc12,-45.8
2,COc1ccc(S(=O)(=O)CCC(=O)N(C)c2ccc(OC)cc2OC)cc1,-12.8
3,Cc1ccc(S(=O)(=O)N2CCCCC2)cc1C(=O)NCCc1ccccc1,11.2
4,COc1ccc(CNC(=S)NCc2ccc(F)cc2)cc1OC,-0.604
5,COC(=O)c1cccc([N+](=O)[O-])c1CN1CCCC(C(N)=O)C1 (centres unmarked),18.4
6,COc1ccccc1N1CCN(Cc2ccc(Br)cc2)CC1.O=C(O)C(=O)O,-70.3
7,O=C(CSCc1ccccc1)Nc1ccc(S(=O)(=O)N2CCOCC2)cc1,-17.7
8,CCN1C(=O)CC(N2CCN(c3ccc(Cl)cc3)CC2)C1=O (centres unmarked),-14
9,Cc1cccc(CN2CCOCCS2(=O)=O)c1,10.2
10,c1ccc(-n2nnnc2Cc2nnnn2-c2ccccc2)cc1,50.3
11,COc1ccc([C@@H]2CC=C(C(=O)O)[C@H](c3ccc(F)cc3)N2S(=O)(=O)c2ccc(Cl)cc2)cc1,27.2
12,CCc1ccc(-c2cc(C)no2)cc1S(=O)(=O)NCCCN1CCN(c2ccccc2)CC1,1.91
13,CCN(CC)CCOC(=O)CCc1cccc2ccccc12.O=C(O)C(=O)O,-42.6
14,Cc1ccccc1N1C(=O)NC(=O)/C(=C\c2cc(C)n(C)c2C)C1=O,-3.79
15,CCCCN1C2CCCC1CC(NC(=O)c1cccc(Cl)c1)C2 (centres unmarked),-75.5
16,CCOc1ccc(N(CC(=O)NC(C)(C)C)C(=O)c2ccco2)cc1,-1.84
17,CN1CCC(N(C)CC(O)c2ccccc2)CC1.O=C(O)C(=O)O (centres unmarked),-6.05
18,O=C(CCc1ccccc1)N1CCN(c2ccccc2F)CC1,15.9
19,Nc1ccc(C(=O)N2CCN(S(=O)(=O)c3ccc(Br)cc3)CC2)cc1[N+](=O)[O-],-26.9
20,O=C(NCC(c1ccco1)N1CCc2ccccc21)c1ccccc1 (centres unmarked),-3.78
21,CCCCn1c(N)c(C(=O)OCCOC)c2nc3ccccc3nc21,-42.4
22,COc1ccc(NC(=O)CN(C)CC(=O)Nc2ccc(Cl)cc2F)cc1,-10.6
23,CN(C)CCCN(C(=O)COc1ccc(Cl)cc1)c1nc2cc3c(cc2s1)OCCO3.Cl,-55

row,SMILES,"hERG current change (%, negative = inhibition) at 10uM [%]"
1,N#CCc1ccc(NC(=O)CSc2nnc(C3CC3)n2C2CC2)cc1,9.18
2,Cc1ccc(CN2CCN(Cc3ccc(C)s3)CC2CCO)cc1 (centres unmarked),-73.3
3,CN(Cc1ccccc1)Cc1nc2c(c(=O)n(C)c(=O)n2C)n1Cc1ccc(F)cc1,-55.6
4,O=C(NCc1cccnc1)Nc1ccc(Cl)c(Cl)c1,-0.174
5,CCN(CC)S(=O)(=O)c1cccc(-c2nnc(SCc3nnc(-c4ccccc4)o3)n2C)c1,-67.4
6,Cc1ccc2nc(NCc3ccccc3)c(C=NCc3cccnc3)c(=O)n2c1,3.39
7,O=C(NCc1ccccc1)N1CCN(c2ccccc2F)CC1,1.22
8,CCC(C)(C)n1nnnc1C(c1ccc(OC)c(OC)c1)N1CCN(c2ccc(F)cc2)CC1.Cl (centres unmarked),-72.9
9,CC1CCCN(C(=O)c2ccc(OC3CCN(CCc4ccccc4)CC3)cc2)C1 (centres unmarked),-58.1
10,O=C(O)c1cc(-c2cccs2)nc2ccc(F)cc12,13.2
11,CCN(CC)CC(O)CN1c2ccccc2Sc2ccccc21 (centres unmarked),-25
12,CCn1c(O)c(C=Nc2ccccc2)sc1=O,13.9
13,CC(C)C[C@@H](CSc1ccccc1)N1CCN(CC(C)C)CCC1=O,-75
14,CCOc1ccc(N(CC(=O)Nc2ccccc2C(=O)N2CCCC2)S(C)(=O)=O)cc1,2.43
15,CC(N)Cc1cn(Cc2ccccc2)c2ccccc12.Cl (centres unmarked),-7.76
16,COc1ccc(-c2[nH]ncc2CN(Cc2nccn2C)C(C)C)c(F)c1,-39.7
17,O=C(NC1CCCCC1)C1CCN(C(=O)c2ccc(Cl)cc2)CC1,-6.16
18,COc1ccccc1CNCC(=O)Nc1ccc(N2CCOCC2)cc1.O=C(O)C(=O)O,1.57
19,c1ccc(-c2nnc(OCc3cccnc3)c3ccccc23)cc1,-83.2
20,CCOC(=O)c1cnc2ccccc2c1Nc1ccc(C(=O)O)cc1.Cl,17.9
21,CC(C)(C)[C@H]1C=C(C(=O)N2CCN(Cc3ccccc3)CC2)O[C@@H](OCc2ccc(CO)cc2)C1,-38.9
22,CCOC(=O)C1CCCN(C2CC(=O)N(c3ccc(C(C)C)cc3)C2=O)C1 (centres unmarked),-10
23,CCOC(=O)Cc1csc(NC(=O)c2ccco2)n1,0.229

row,SMILES,"hERG current change (%, negative = inhibition) at 10uM [%]"
1,CCOc1ccc(C(=O)Nc2ccccc2N2CCCC2)cc1,-22.8
2,COc1ccc2c(CC(=O)NCCN3C(=O)S/C(=C\c4cccnc4)C3=O)coc2c1,-9.62
3,Cc1ccnc(NC(=O)c2cccc(S(=O)(=O)N3CCOCC3)c2)c1,-18.9
4,COc1ccc(NC(=O)CCCNS(=O)(=O)c2cccs2)cc1,2.91
5,COc1cccc(CN2CCC(n3nccc3NC(=O)CCOc3ccccc3)CC2)c1,-62
6,Cc1[nH]c(C)c2c(=O)n(-c3ccccc3)ncc12,10.2
7,CCCc1c(C)c(C#N)c2nc3ccccc3n2c1NCCCN1CCOCC1,-44
8,CCn1c(COc2ccc(=O)n(-c3ccccc3)n2)n[nH]c1=S,23.3
9,O=C(c1ccc([N+](=O)[O-])cc1)N1CCN(c2cccc3[nH]ccc23)CC1,-72.7
10,CCOc1ccccc1NC(=O)CN1CCN(C(=O)C2CCCO2)CC1 (centres unmarked),-10.6
11,CCc1ccc(NC(=O)NCCCN2CCCC2=O)cc1,0.255
12,O=C(c1cc(F)c(F)cc1Cl)N1CCN(c2ncccn2)CC1,16.4
13,CC1CCN(CCCNC(=O)Cn2ncc3c([nH]c4ccccc43)c2=O)CC1,9.35
14,CC1(/[N+]([O-])=C/c2cccc(Cl)c2)CCCCC1=O (centres unmarked),4.74
15,CCc1ccc(NC(=S)NC2CC3CCCC(C2)N3Cc2cccs2)cc1 (centres unmarked),-20.4
16,CC(NC(=O)CSc1nc(=O)cc(N)n1CCc1ccccc1)c1ccccc1 (centres unmarked),1.91
17,COC(=O)c1noc(-c2ccc(C)cc2)n1,-3.95
18,COc1ccc(NC(=O)CC2C(=O)N(c3ccc(OC)cc3)C(=O)N2C(C)C)cc1 (centres unmarked),-5.34
19,Cc1cc(C)c(OC2(c3ccccc3)OC(=O)c3ccccc32)c(C)c1 (centres unmarked),-5.57
20,O=C(Nc1ccnn1C1CCN(Cc2ccccc2OC(F)F)CC1)c1cccc(F)c1,-52.4
21,O=C(CN1CCN(c2ccc(O)cc2)CC1)Nc1ccc2c(c1)OCCO2,2.24
22,Cc1cccc(CCNC(=O)Cn2ncc3c([nH]c4ccccc43)c2=O)c1,14.2
23,Cl.OCCNc1nc(NCc2ccccc2)c2ccccc2n1,-54.6

row,SMILES,"hERG current change (%, negative = inhibition) at 10uM [%]"
1,C=CCc1ccc(OCCCCN2CC(C)CC(C)C2)c(OC)c1.O=C(O)C(=O)O (centres unmarked),-67
2,CCc1ccc(CN(C)CCc2ccccn2)cc1,-62.6
3,CCOc1ccccc1C(=O)NCCCN1CCN(CCCNC(=O)c2ccccc2OCC)CC1,-53.3
4,COc1ccc(-c2noc3c2-c2nc(-c4ccc(Cl)cc4)sc2CC3)cc1,9.5
5,Cc1ccc(NC(=O)NCCN2CCN(C(=O)Nc3ccc(C)cc3)CC2)cc1,-36.4
6,Cc1ccc(C)c(CN2CCC(CNC(=O)Nc3ccc(F)c(Cl)c3)CC2)c1,-65
7,CN(C)CCCn1c2c(c(SCC(=O)Nc3ccc4c(c3)OCO4)nc1=O)CCCC2,-39.7
8,COc1ccc(N2CCN(C(=O)COC(=O)CCOc3cc(C)ccc3C)CC2)cc1,0.516
9,CC(/C=N/NC(=O)CNc1n[nH]c(=O)[nH]c1=O)c1ccccc1 (centres unmarked),2.52
10,COc1cc(/C=C2\S/C(=N/S(=O)(=O)c3ccccc3)NC2=O)c([N+](=O)[O-])cc1OC,4.25
11,COc1ccc(NC(=S)N(CCO)Cc2ccccc2)cc1,2.34
12,COc1ccc(-c2cc3nc(C)c(CCC(=O)NCc4ccco4)c(C)n3n2)c(OC)c1,-12.9
13,COCCCNC(=O)c1c(N)n(Cc2ccco2)c2nc3ccccc3nc12,-2.08
14,CCc1cccc(NC(=O)C2CCCN(S(=O)(=O)c3cccnc3)C2)c1 (centres unmarked),-5.51
15,O=C(NCc1ccccc1F)C1CCC(=O)N(Cc2ccc(Cl)cc2)C1 (centres unmarked),-42.1
16,Cc1ccc(CNC(=O)c2ccc(Cn3nc(C)cc3C)o2)cc1,-19.1
17,COc1ccc(-c2nc(CS(=O)CC(=O)NCCN3CCCCC3C)c(C)o2)cc1OC (centres unmarked),16.8
18,Cc1nccn1CCOc1ccc(Cl)cc1.O=C(O)C(=O)O,-38.4
19,CCn1cc(C(=O)NCc2ccncc2)c(=O)c2cc(F)c(N3CCN(C(=O)c4ccco4)CC3)cc21,-66.4
20,CC(NS(=O)(=O)c1ccc(OCC(=O)Nc2cccc([N+](=O)[O-])c2)cc1)c1ccccc1 (centres unmarked),3.21
21,CCOC(=O)c1ccc2ncc(C(=O)OCC)c(NCc3ccco3)c2c1,-24.7
22,C/C(CC(=O)NC(C)C)=N\NC(=O)C(c1ccccc1)c1ccccc1,9.95
23,Cc1cc(NCCCN)nc(-c2ccccc2O)n1,10
